Activity calls are given as the source filed them. How the source made its calls: active means hit-call score of the fitted dose curve at least 0.9, where 1 is the maximum; inactive means score below 0.9.
What was measured:
[1] = TAMU_PeakParms_SingleDonor1434_Chronotropy: Texas A&M University (TAMU) 1.5-hr Human Induced Pluripotent Stem Cell (iPSC)-derived Cardiomyocytes Calcium (Ca+2) Flux Assay for Cardiotoxicity: Chronotropy (changes in peak frequency) (AID 2284217); details: actives raise or lower the signal
In short: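 Beat frequency of single-donor iPSC cardiomyocytes was recorded through a calcium-sensitive dye 1.5 hours after exposure to four concentrations up to 100 uM. An EC05 point of departure was derived.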

[2] = IUF_NPC1a_proliferation_area_72hr: Leibniz Research Institute for Environmental Medicine (IUF) 72-hour Neural Progenitor Cell Proliferation Area Assay (NPC1a) (AID 2284208)
In short: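 hNPC spheres (human fetal cortex, GW 16-19), one per poly-Hema U-bottom well; EGF+FGF medium; dosed day 0, no re-dosing; 72 h, 37C, 5% CO2; phase-contrast sphere area; DMSO = baseline; minus-GF = positive ctrl.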

[3] = IUF_NPC1_viability_72hr: Viability Assessment at 72 hours in the Leibniz Research Institute for Environmental Medicine (IUF) Neural Progenitor Cell Proliferation Assay (NPC1) (AID 2284209)
In short: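 hNPC spheres, 1/well, EGF+FGF medium, 37C/5% CO2; dosed day 0, 72 h, no re-dosing. Resazurin reduction (alamar blue) fluorescence; DMSO = negative control/baseline; growth-factor-free wells as positive control.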

[4] = CCTE_Mundy_HCI_Cortical_Synap_Neur_Matur_NeuriteSpotCountPerNeuriteLength: CCTE's Synaptogenesis and Neurite Maturation Assay in rat cortical cells for Neurite Spot Count per Neurite Length, Mundy Lab (AID 2284210)
In short: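 Rat primary cortical cultures, glia arrested with AraC at DIV 5, were dosed with media change at DIV 7 and fixed at DIV 12. Synaptophysin puncta per MAP2-labelled neurite length were quantified by high-content imaging versus DMSO.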

[5] = CCTE_Mundy_HCI_Cortical_Synap_Neur_Matur_BPCount: CCTE's Synaptogenesis and Neurite Maturation Assay in rat cortical cells for Branch Point Count, Mundy Lab (AID 2284211)
In short: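 Rat primary cortical cultures, AraC added DIV 5; chemicals dosed DIV 7 through DIV 12. Fixed cells stained for MAP2, synaptophysin and Hoechst; neurite branch points counted by automated high-content imaging, fitted relative to DMSO.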

[6] = CCTE_Mundy_HCI_Cortical_NOG_NeuriteCount: CCTE's Neurite Outgrowth Assay in rat cortical cells for Neurite Count, Mundy Lab (AID 2284212);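 further: cells fixed about two days after chemical exposure began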
In short: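 Neurite number per cell from high-content imaging of betaIII-tubulin immunostaining, with Hoechst nuclear counterstain.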

[7] = CCTE_Mundy_HCI_Cortical_NOG_NeuriteLength: CCTE's Neurite Outgrowth Assay in rat cortical cells for Neurite Length, Mundy Lab (AID 2284213);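 on AC50: neurites imaged about 48 to 50 h after chemical exposure began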
In short: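 Neurite length was read by high-content imaging of βIII-tubulin-labelled neurites in rat primary cortical cultures. Activity was fitted relative to DMSO.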

[8] = CCTE_Mundy_HCI_Cortical_Synap_Neur_Matur_NeuriteLength: CCTE's Synaptogenesis and Neurite Maturation Assay in rat cortical cells for Neurite Length, Mundy Lab (AID 2284214)
In short: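 Rat cortical neurons, AraC at DIV 5; compound + media change DIV 7, end DIV 12 (288.33 h). Fix, MAP2/synaptophysin/Hoechst immunostain, automated HCI of neurite length vs DMSO.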

[9] = CCTE_Mundy_HCI_Cortical_Synap_Neur_Matur_NeuriteSpotCountPerNeuron: CCTE's Synaptogenesis and Neurite Maturation Assay in rat cortical cells for Neurite Spot Count per Neuron Count, Mundy Lab (AID 2284215)
Protocol: CCTE_Mundy_HCI_Cortical_Synap&Neurite_Matur is a multiplexed, cell-based-readout assay that uses rat primary cortical cells with measurements taken at 288.33 hours after chemical dosing in a microplate: 96-well plate.CCTE_Mundy_HCI_Cortical_Synap_Neur_Matur_NeuriteSpotCountPerNeuron is one of eight components of the CCTE_Mundy_HCI_Cortical_Synap&Neurite_Matur assay. It measures synaptogenesis and neurite maturation related to number of neurite-associated synapses (synaptophysin puncta) per neuron using High Content Imaging of fluorescently labelled markers.[…] Using a type of morphology reporter, loss -of-signal activity can be used to understand developmental effects.
Cells are plated onto 96 well plates and allowed 2 hr for attachment to the substrate. At days in vitro (DIV) 5, Cytosine Arabinoside (AraC) is added to arrest glial cell growth. Chemicals are dosed and a media change is performed at DIV 7 of differentiation and is continued through DIV 12 when the experiment is terminated. Cells are fixed with […] and Hoechst Dye. Cells are stained using Millipore Mouse anti-MAP2MAB3418 (1:800) and Millipore Rabbit anti-Synaptophysinsc-1750 (1:250) primary antibodies and Alexa Fluor-488 goat anti-mouse and AlexaFluor-546 goat anti-rabbit secondary antibodies to label neuronal cell nuclei, synapses and neurites. A Cellomics ArrayScan VTi HCS Reader is used for automated image acquisition and analysis of neurite outgrowth.

[10] = CCTE_Mundy_HCI_Cortical_Synap_Neur_Matur_SynapseCount: CCTE's Synaptogenesis and Neurite Maturation Assay in rat cortical cells for Synapse Count, Mundy Lab (AID 2284218)
In short: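 Primary rat cortical culture; AraC DIV 5 to arrest glia; compound + media change DIV 7; terminated DIV 12. PFA/Hoechst fix, anti-MAP2 + anti-synaptophysin immunostain; HCI synapse count/neuron; DMSO = baseline.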

Measured: AC50

CC(C)NCC(O)COc1ccc(CC(N)=O)cc1 (stereo not drawn)
inactive: [1]

Oc1c(Cl)cc(Cl)c(Cl)c1Cc1c(O)c(Cl)cc(Cl)c1Cl
inactive: [3] | [4] | [1]
active: [2] 17.6 µM | [5] 8.53 µM | [6] 31 µM | [7] 23.1 µM | [8] 13.4 µM | [9] 9.95 µM | [10] 13.1 µM

CN(C)CCOC(C)(c1ccccc1)c1ccccn1 (stereo not drawn)
not listed: [1]
inactive: all other assays above

COCCc1ccc(OCC(O)CNC(C)C)cc1 (stereo not drawn)
not listed: [1]
inactive: all other assays above

COCCOCCOCCO
not listed: [1]
inactive: all other assays above

Source: PubChem BioAssay (EPA / NIEHS)
